Measured values reported in ChEMBL document CHEMBL3988442, “University of Dundee, Small-Polar-MMV Screening Library” (2021).
For some of these results: Results with a measured potency or affinity are listed apart.

Assays:
Set-up in all cases: scale not given: direction of the effect not stated beside the values
[1] = target: Protein translocase subunit SecA (Escherichia coli (strain K12)) (UniProt P10408); assay: Assay to Identify E. coli SecA ATPase Inhibitors; assay type: functional; settings: 30 µM
[2] = target: T1, Ubiquitin-activating enzyme e1, putative (Leishmania donovani (strain BPK282A1)) (UniProt E9BSI1); assay: Leishmania donovani Ubiquitin Activating Enzyme (LdE1); assay type: functional; settings: 30 µM
T1 sequence (whole entry): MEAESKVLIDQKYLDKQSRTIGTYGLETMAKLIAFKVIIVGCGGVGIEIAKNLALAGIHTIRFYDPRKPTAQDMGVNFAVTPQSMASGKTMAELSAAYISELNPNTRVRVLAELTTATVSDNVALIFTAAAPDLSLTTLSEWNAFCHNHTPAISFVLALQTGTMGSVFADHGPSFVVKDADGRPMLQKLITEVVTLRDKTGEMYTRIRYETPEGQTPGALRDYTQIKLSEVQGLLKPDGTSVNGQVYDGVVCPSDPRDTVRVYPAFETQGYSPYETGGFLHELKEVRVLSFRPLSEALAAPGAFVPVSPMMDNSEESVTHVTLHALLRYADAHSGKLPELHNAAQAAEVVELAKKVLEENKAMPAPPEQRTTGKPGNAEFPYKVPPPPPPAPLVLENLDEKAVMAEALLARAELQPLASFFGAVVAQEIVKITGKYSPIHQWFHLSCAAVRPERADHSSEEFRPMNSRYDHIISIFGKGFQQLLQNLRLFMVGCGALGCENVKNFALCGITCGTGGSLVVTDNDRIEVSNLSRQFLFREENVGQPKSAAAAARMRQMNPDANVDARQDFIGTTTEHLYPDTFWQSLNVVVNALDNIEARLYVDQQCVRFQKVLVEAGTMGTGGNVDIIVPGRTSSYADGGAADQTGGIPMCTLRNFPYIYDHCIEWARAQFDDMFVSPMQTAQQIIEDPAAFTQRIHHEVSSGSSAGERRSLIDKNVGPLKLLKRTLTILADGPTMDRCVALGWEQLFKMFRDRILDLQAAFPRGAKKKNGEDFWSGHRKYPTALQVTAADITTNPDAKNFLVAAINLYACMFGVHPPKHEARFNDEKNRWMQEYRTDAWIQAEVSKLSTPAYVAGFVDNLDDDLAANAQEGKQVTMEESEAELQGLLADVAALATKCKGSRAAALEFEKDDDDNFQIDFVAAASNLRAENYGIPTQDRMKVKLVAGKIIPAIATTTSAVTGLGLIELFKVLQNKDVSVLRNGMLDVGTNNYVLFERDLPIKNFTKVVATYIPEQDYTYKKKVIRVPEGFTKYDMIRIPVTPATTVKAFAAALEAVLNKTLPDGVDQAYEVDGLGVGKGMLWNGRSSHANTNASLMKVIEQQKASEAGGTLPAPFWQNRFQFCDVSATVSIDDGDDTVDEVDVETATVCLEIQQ

[3] = target: AMP-activated protein kinase, AMPK (Homo sapiens) (UniProt P54646+O43741+P54619+Q9UGJ0+Q9Y478+Q13131+Q9UGI9); assay: AMP-dependent Kinase enzyme assay. An in vitro enzyme assay that detects ADP turnover that is directly proportional to AMPK activity. This uses naive AMPK that is activated during the assay with MK-8722; assay type: functional; settings: 30 µM
[4] = target: Sialic acid-binding Ig-like lectin 9 (Homo sapiens) (UniProt Q9Y336); assay: Hs-Siglec9 ALPHAscreen SOP 20170721; settings: 10 µM
[5] = tested on: Trypanosoma cruzi; assay: Trypanosoma cruzi phosphomannomutase and mannose-1-phosphate guanylyltransferase assay; assay type: functional; settings: 10 µM
[6] = target: T2, Arginase-2, mitochondrial (Homo sapiens) (UniProt P78540); assay: in vitro enzyme assay to detect the production of urea directly proportional to the activity of Arginase II; assay type: functional; settings: 33.3 µM; further: in the data most compounds retested in dose-response had high values
T2 sequence (whole entry): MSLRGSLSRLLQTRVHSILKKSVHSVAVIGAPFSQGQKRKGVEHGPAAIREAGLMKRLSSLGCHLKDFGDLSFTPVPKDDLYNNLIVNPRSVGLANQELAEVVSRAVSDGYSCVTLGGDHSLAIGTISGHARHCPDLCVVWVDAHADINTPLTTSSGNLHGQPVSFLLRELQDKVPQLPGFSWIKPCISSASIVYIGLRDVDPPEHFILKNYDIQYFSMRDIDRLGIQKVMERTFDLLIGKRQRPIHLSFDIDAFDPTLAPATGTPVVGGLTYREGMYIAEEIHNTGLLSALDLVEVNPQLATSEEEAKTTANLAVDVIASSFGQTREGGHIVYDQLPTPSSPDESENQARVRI

[7] = target: T3, Proteasome subunit beta (Trypanosoma cruzi) (UniProt O96673); assay: Trypanosoma cruzi proteasome chymotrypsin-like activity (TcProtChymo) assay.; further: in the data most compounds retested in dose-response had high values; assay type: functional; settings: 9.37 µM
T3 sequence (whole entry): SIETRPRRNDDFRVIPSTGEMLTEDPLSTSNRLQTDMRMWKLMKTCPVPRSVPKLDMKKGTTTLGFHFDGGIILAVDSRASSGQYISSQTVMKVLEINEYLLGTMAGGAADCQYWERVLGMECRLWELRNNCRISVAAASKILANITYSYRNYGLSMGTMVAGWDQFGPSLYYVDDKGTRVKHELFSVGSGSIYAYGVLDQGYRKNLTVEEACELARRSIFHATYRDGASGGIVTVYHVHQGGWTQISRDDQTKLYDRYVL

[8] = species: Homo sapiens; assay: To identify inhibition of the IFN signalling (Jak-Stat) pathway via expression of an eGFP reporter gene under the control of an IFN-stimulated response element (ISRE) containing MxA promoter.; assay type: functional; settings: 30 µM
[9] = target: T4, Tyrosyl-tRNA synthetase, putative (Trypanosoma cruzi (strain CL Brener)) (UniProt Q4DSP6); assay: Trypanosoma cruzi tyrosyl tRNA synthetase (TcYRS) _High Tyrosine SOP; assay type: functional; settings: 30 µM; further: in the data most compounds retested in dose-response had high values
T4 sequence (whole entry): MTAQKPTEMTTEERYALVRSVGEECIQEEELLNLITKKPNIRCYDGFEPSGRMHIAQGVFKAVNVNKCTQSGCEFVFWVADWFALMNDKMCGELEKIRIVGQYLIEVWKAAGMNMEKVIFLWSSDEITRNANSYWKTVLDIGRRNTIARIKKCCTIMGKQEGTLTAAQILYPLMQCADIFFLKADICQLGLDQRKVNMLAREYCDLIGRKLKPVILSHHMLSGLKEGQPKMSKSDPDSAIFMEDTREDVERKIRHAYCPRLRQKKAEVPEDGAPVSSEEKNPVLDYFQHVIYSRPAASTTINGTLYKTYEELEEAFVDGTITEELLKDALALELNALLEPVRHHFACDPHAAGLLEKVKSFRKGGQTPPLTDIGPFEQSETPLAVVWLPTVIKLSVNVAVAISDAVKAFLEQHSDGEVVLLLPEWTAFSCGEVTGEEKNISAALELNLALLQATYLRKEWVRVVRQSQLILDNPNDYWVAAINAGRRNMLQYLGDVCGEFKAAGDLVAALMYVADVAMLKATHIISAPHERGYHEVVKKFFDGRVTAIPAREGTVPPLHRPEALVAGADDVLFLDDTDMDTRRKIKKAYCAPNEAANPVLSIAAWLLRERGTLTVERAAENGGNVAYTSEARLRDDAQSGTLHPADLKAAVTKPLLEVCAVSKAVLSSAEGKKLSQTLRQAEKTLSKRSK

[10] = target: T4, Tyrosyl-tRNA synthetase, putative (Trypanosoma cruzi (strain CL Brener)); assay: Trypanosoma cruzi tyrosyl tRNA synthetase (TcYRS) SOP; assay type: functional; settings: 30 µM
[11] = target: Chromo domain-containing protein 1 (Saccharomyces cerevisiae (strain ATCC 204508 / S288c) (Baker's yeast)) (UniProt P32657); assay: ScCHD-1 Enzyme Inhibition Assay; assay type: functional; settings: 30 µM; further: in the data most compounds retested in dose-response had high values
Chromo domain-containing protein 1 (Saccharomyces cerevisiae (strain ATCC 204508 / S288c) (Baker's yeast)), sequence (P32657 whole entry, the tested form may be a part): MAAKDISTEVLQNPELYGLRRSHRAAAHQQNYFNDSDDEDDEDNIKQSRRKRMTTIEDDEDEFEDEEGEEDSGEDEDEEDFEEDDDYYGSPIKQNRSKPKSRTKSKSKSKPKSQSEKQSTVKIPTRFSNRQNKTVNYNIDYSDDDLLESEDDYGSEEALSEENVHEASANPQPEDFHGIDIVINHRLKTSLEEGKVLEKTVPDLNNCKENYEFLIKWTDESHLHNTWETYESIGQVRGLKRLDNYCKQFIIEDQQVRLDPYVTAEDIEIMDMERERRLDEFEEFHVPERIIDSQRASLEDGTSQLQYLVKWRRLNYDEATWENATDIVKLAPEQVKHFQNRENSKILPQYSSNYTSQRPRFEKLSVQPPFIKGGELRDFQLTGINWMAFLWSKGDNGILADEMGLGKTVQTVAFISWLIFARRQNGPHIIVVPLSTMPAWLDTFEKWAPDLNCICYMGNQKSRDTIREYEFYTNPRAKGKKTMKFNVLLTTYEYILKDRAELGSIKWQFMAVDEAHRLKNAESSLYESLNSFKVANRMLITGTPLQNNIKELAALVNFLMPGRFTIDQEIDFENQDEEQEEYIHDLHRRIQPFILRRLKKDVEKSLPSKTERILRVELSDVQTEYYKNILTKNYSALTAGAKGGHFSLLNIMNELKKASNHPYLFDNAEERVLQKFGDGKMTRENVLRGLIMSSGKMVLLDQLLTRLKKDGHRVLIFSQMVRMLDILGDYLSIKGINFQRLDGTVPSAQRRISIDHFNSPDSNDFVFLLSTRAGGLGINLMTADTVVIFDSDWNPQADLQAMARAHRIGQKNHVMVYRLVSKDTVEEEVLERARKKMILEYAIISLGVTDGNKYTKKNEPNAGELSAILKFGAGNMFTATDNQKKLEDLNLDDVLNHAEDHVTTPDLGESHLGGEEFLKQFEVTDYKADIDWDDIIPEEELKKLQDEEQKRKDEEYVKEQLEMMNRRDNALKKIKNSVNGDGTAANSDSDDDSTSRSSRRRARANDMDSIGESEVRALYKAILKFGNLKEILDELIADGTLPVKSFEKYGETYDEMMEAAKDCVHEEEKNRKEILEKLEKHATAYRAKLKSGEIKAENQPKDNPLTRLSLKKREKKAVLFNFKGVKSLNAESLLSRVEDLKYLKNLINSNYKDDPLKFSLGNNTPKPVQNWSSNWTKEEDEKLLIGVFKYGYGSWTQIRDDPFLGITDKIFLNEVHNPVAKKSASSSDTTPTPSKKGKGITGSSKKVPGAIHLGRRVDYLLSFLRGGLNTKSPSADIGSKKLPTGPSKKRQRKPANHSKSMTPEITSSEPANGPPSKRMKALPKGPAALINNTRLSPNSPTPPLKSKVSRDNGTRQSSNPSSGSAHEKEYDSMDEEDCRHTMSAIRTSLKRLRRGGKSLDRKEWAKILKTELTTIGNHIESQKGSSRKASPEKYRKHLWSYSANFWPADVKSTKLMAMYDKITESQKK

Sialic acid-binding Ig-like lectin 9 (Homo sapiens), sequence (Q9Y336 whole entry): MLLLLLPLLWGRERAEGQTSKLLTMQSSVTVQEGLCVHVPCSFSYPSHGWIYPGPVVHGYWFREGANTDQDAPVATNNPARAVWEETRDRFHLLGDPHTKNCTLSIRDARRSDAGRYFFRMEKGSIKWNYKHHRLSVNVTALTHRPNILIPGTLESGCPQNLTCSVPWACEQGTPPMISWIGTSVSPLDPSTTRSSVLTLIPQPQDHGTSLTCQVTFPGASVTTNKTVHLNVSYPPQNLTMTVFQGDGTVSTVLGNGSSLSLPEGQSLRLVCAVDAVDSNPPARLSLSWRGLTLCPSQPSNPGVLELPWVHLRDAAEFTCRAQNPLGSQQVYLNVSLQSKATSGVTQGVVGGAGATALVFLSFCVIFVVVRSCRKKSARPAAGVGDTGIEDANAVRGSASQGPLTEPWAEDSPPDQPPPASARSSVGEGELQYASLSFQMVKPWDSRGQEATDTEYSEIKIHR
Protein translocase subunit SecA (Escherichia coli (strain K12)), sequence (P10408 whole entry): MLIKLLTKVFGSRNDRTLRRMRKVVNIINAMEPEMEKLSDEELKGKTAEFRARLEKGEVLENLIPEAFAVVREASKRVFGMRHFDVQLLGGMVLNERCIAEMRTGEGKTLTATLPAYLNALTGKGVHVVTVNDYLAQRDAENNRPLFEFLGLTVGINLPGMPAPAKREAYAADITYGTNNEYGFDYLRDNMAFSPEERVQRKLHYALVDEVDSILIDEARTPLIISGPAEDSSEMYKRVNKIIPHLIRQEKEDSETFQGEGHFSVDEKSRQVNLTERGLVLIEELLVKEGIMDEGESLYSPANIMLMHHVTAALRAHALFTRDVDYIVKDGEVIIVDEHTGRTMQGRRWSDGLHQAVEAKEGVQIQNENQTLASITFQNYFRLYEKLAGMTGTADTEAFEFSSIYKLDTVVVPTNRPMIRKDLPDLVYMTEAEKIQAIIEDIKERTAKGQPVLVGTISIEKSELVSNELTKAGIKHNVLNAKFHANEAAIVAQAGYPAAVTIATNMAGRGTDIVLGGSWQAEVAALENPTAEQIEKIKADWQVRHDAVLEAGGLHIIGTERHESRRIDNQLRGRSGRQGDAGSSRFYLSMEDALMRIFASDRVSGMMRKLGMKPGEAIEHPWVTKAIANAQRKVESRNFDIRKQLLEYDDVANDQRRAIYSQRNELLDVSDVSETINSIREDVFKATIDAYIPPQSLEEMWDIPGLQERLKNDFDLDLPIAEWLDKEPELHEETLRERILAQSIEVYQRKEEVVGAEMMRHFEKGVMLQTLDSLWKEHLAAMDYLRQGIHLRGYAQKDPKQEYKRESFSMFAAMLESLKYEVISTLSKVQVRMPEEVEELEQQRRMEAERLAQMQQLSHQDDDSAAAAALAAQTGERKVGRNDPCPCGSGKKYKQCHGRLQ

Structure (SMILES)	Percent Effect [1] [%]	Percent Effect [2] [%]	Percent Effect [3] [%]	Percent Effect [4] [%]	Percent Effect [5] [%]	Percent Effect [6] [%]	Percent Effect [7] [%]	Percent Effect [8] [%]	Percent Effect [9] [%]	Percent Effect [10] [%]	Percent Effect [11] [%]
Cc1nn(C)c(C)c1C1CCCN1CC(=O)NC(C1CC1)C1CC1 (configuration not stated)	-3.47	10.8	-8.63	11.2	4.25	-4.01	-3.06	4.1	5.42	11.1	-9.75
COc1ccc(CN2CCCC3(CCN(c4ccsc4)C3=O)C2)cc1 (configuration not stated)	-1.81	0	5.65	2.16	-5.32	3.96	6.78	21.2	2.13	3.85	-0.303
O=C(NCCCNC(=O)c1cccc(O)c1)Nc1ccc(F)cc1F	-7.43	18.4	7.05	-5.18	2.24	-3.55	12.9	3.94	2.13	15.6	-5.87
O=C(c1cscn1)N1CCC[C@]2(C[C@H](OCC3CC3)CO2)C1	-1.77	-2.67	6.38	4.3	5.91	0.233	3.08	2.38	4.25	1.28	1.14
Cc1ncsc1CN1CC[C@H]2C(=O)N(c3ccccc3)CCO[C@H]2C1	-1.58	10.7	7.3	-5.67	-0.591	1.17	16.5	14.6	11.7	16.7	-4.23
Cc1ccc(OCCCNC(=O)NC(C)c2nncn2C)cc1 (configuration not stated)	-4.22	13	6.68	-5.15	4.41	4.42	8	-0.0367	7.62	18.8	-17.6
CCc1ccc(C2CCCCCN2Cc2nc(CCOC)no2)o1 (configuration not stated)	-1.49	2.6	3.4	5.24	3.05	-9.65	16.5	19.7	-14	-18.5	-9.18
CC(C)Nc1nc2c(cc1C(=O)NCC1CC1)CCNCC2	-1.6	10.7	6.52	7.51	-2.9	-29.2	8.55	-6.96	7.29	5	-10.3
c1nc(CCC2CCCN2)cc(N2CCCOCC2)n1 (configuration not stated)	-4.1	9.46	11.8	-4.56	-6.13	-3.02	9.36	10.3	3.23	6.49	-5.74
O=C(O)C(c1ccc2c(c1)OCCO2)N1CCCCCC1 (configuration not stated)	-4.06	5.33	0.637	5.42	-0.682	4.69	17.1	-7.93	9.29	13.6	-1.28
Cc1cnn(CC2CCCN2c2nn3cc(C)nc3s2)c1 (configuration not stated)	-7.38	11.4	-3.44	2.81	-0.103	-1.07	7.03	8.17	-2.08	15.2	-26
CC(C)C(=O)N1CCN(C(=O)c2cscn2)[C@H]2CS(=O)(=O)C[C@H]21	-2.31	15.3	-5.83	5.33	2.04	4.42	13.9	-3.92	3.16	12.8	-0.218
COc1cccc(CN(C)C(=O)CSc2ccc3c(c2)OCCO3)c1	-7.29	-10.5	15.3	0.77	-0.876	-2.37	6.62	6.47	-4.25	-15.6	0.365
CC(C)NC(=O)N1CCC2(CC(C(=O)NCc3cccnc3)=NO2)C1 (configuration not stated)	-0.964	2.67	4.37	10.3	-5.99	-2.69	8.89	8.43	-3.12	0	1.61
O=C(c1ccccn1)N1C[C@@H]2CC[C@H](C1)N(C(=O)CCc1cccs1)C2	-6.27	5.2	2.15	9.38	6.59	-74.5	13.1	-10.3	3.23	8.64	2.24
COc1ccc(CN2CCn3cc(CN4CCN(C)CC4)nc3C2)cc1	-4.41	8.11	4.53	-5.52	-2.83	4.78	18.4	-7.72	-2.16	5.13	3.23
CC(=O)N1CC(Cc2nccc3ccn(C)c23)C1	-2.79	24	0.304	-7.93	1.18	3.96	22.6	1.82	1.06	16.7	-6.59
